Values joined by “and” are separate entries in the source; they are usually repeats but may differ in a detail not shown here. Identical values can stand only once.
Legend:
Format in all cases: functional
[1] = system: Plasmodium falciparum; test: GSK_TCMDC: Inhibition of Plasmodium falciparum 3D7 in whole red blood cells, using parasite LDH activity as an index of growth. Test compounds present at 2uM
[2] = system: Plasmodium falciparum; test: GSK_TCMDC: Inhibition of Plasmodium falciparum Dd2 in whole red blood cells, using parasite LDH activity as an index of growth. Test compounds present at 2uM
[3] = system: HepG2; test: GSK_TCMDC: Percent inhibition of human HepG2 cell line. Test compounds present at 10uM.

`O=C(/C=C/c1ccc(Cl)c(Cl)c1)N1CCC(CN2CCC(c3c[nH]c4ccccc34)C(O)C2)CC1` (stereo not given) was tested. Which Inhibition [1] did it give?
The Inhibition was 99%.

And the Inhibition [2]?
Its Inhibition is 14%.

And the Inhibition [3]?
Its Inhibition is 37%.

Which results are given for `COC(=O)/C=C/C(=O)N[C@@H]1CC[C@@]2(O)[C@H]3Cc4ccc(O)c5c4[C@@]2(CCN3CC2CC2)[C@H]1O5.Cl`?
Inhibition [1]: 95%; Inhibition [2]: 66%; Inhibition [3]: 9%

`O=C(Cc1cc(=O)oc2cc(O)ccc12)N1CCC(CN2CCC(c3c[nH]c4ccccc34)CC2)CC1` was tested. Which Inhibition [1] did it give?
Its Inhibition is 94%.

What about the Inhibition [2] of the same compound?
The Inhibition was 0%.

And the Inhibition [3]?
Its Inhibition is 1%.

For `CN1CCC(COC(=O)C(O)(c2ccccc2)c2ccccc2)C1` (stereo not given) [TRICLAZATE], which Inhibition [1] is on record?
Its Inhibition is 98%.

And the Inhibition [2]?
The Inhibition was 4%.

What about the Inhibition [3] of the same compound?
The Inhibition was 0%.

What does the source list for `COc1cc(C=CC(=O)NC2CCC(CN3CCC(c4c[nH]c5ccccc45)CC3)CC2)cc(OC)c1` (stereo not given)?
Inhibition [1]: 100%; Inhibition [2]: 90%; Inhibition [3]: 38%

Which results are given for `CCN1CCC(N2CCC(n3c(C)nc4cc(C(F)(F)F)ccc43)CC2)CC1`?
Inhibition [1]: 93%; Inhibition [2]: 16%; Inhibition [3]: 6%

Which Inhibition [1] does the source give for `Cl.O=C(CC1CCCC1)N(CC1CCN(Cc2ccc(C(F)(F)F)cc2)CC1)c1ccc(N2CCOCC2)c(F)c1` here?
The Inhibition was 92%.

What about the Inhibition [2] of the same compound?
The Inhibition was 97%.

And the Inhibition [3]?
The Inhibition was 10%.

Which results are given for `O=C(/C=C/c1ccccc1O)NC1CCC(CN2CCC(c3c[nH]c4ccccc34)CC2)CC1` (stereo not given)?
Inhibition [1]: 100%; Inhibition [2]: 45% and 73%; Inhibition [3]: 11% and 22%

What does the source list for `CN1CC=C(C=Cc2c[nH]c3ccccc23)CC1`?
Inhibition [1]: 86%; Inhibition [2]: 64%; Inhibition [3]: 14%

Which results are given for `CC(=O)Nc1ccc(CN2CCC(N(C)c3cc(NC(=O)c4cccs4)ccn3)CC2)cc1.O=C(O)C(F)(F)F`?
Inhibition [1]: 100%; Inhibition [2]: 43%; Inhibition [3]: 0%

— ChEMBL document CHEMBL1157539, “Thousands of chemical starting points for antimalarial lead identification” (Nature, 2010)
